This is a sample that favours compounds with a hit; in the whole collection about 11% have one here.
MCF10A rereplic: A quantitative high throughput screen for small molecules that induce DNA re-replication in MCF 10a normal breast cells. MCF 10A DNA re-replication, Hoechst nuclear intensity, 48 h. Potency, µM (highest dose often 46.1 µM), hits mostly activators. 350,000 tested, 2.9% active; further: nearly all actives have a fitted effect of over 50% in size
VP16 counter: VP16 counterscreen qHTS for inhibitors of ROR gamma transcriptional activity | 310,000 tested, 3.5% active | AID 2546, 2010 | Potency, µM (series often up to 53.6 µM), hits mostly inhibitors | Drosophila S2 Gal4-VP16 UAS-luciferase, luminescence, 20 h;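 further: Gal4-VP16 expression switched on by copper sulfate through the metallothionein promoter; nearly all actives have a fitted effect of over 50% in size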
RORgamma inh: qHTS for inhibitors of ROR gamma transcriptional activity | Drosophila S2 Gal4-RORgamma UAS-luciferase reporter, 20 h | Potency, µM (doses to about 53.6 µM), usual class: inhibitors | 310,000 tested, 5.4% active; further: nearly all actives have a fitted effect of over 60% in size
Target sequence (P51450 whole entry, looked up, the tested form may be a part): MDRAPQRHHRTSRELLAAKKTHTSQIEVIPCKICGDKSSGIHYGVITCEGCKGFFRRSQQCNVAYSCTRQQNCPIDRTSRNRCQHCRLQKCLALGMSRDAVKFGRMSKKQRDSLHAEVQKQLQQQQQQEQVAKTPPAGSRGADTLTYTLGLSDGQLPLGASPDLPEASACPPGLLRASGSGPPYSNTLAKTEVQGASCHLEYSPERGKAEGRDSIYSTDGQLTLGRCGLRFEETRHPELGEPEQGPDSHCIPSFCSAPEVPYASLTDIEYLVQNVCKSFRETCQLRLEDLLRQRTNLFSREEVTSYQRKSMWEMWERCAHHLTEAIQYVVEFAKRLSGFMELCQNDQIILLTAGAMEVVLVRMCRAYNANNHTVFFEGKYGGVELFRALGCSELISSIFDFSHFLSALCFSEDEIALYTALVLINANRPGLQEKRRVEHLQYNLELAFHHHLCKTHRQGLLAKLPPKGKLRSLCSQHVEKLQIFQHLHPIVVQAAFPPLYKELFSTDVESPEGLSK
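Drosophila Schneider cells stably carrying a metallothionein-driven Gal4 DBD–ROR gamma fusion and a UAS-Photinus luciferase reporter were exposed to compound for 1 hr, then induced with copper sulfate (700 uM final) for 20 hr at ambient temperature before luminescence reading.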
SW480 rereplic: A quantitative high throughput screen for small molecules that induce DNA re-replication in SW480 colon adenocarcinoma cells; AID 624297, 2012; 340,000 tested, 1.8% active; SW480 DNA re-replication, Hoechst DNA content imaging, 48 h; Potency, µM (top dose mostly 46.1 µM), actives largely listed as activators; further: nearly all actives have a fitted effect of over 55% in size
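Quantitative HTS format with DMSO vehicle controls; 48 hr drug incubation at 37 C, then 40 min Hoechst staining and scanning imager measurement at 405 nm excitation.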
IL-1B inflam inh: qHTS for Inhibitors of Inflammasome Signaling: IL-1-beta AlphaLISA Primary Screen | THP-1 LPS/ATP IL-1B secretion, AlphaLISA, 16 h; stronger effect = lower value | 360,000 tested, 4.7% active | activity change, % at 57.5 µM; in the data active means activity change below about -50%; inconclusive means mostly about -30% to -49%
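Secreted IL-1B measured by AlphaLISA bead assay after 16 h compound exposure of THP-1 cells; compounds (final up to 57.5 uM) added 1 h before LPS (250 ng/mL) and ATP (1.25 mM) stimulation; lower signal means less secretion.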
Hits are given with their value; 0 = inactive; ? = inconclusive; - = not tested or not shown; [ ] = another dose, or the depositor's remark. Unless noted, the call rests on the fitted dose curve; in most records, active means well fitted curve in the direction sought with a large enough effect; inconclusive means small, poorly fitted or top-dose-only effect, or another doubt; inactive means no such curve, though single readings can be large; an effect the other way counts as inactive or inconclusive.

SMILES	MCF10A rereplic	VP16 counter	RORgamma inh	SW480 rereplic	IL-1B inflam inh
COc1ccccc1CNC(=O)c1cccc(S(=O)(=O)N2CCCC2)c1	0	-	-	0	0
NS(=O)(=O)c1ccc(NCc2ccccc2OCc2ccccc2F)cc1	0	0	0	0	0
COc1ccc(-n2c(-c3ccco3)n[nH]c2=S)cc1	0	?	0[10 µM]	0	0
CCOc1ccc(S(=O)(=O)N2CCN=C2c2ccccc2)cc1	20.6µM	0	0	7.31µM	0
Cc1ccc2nc(-c3ccccc3O)c(Nc3ccc4c(c3)OCCO4)n2c1	0	0	18µM	?	0
Cc1ccc2[nH]cc(C(=O)NCc3cccs3)c(=O)c2c1	0	0	?	0	-71
COC(=O)N1C(=O)[C@](c2ccc(Cl)cc2)(C(C)C)N1C(=O)OC	?	0	0	?	-
CC(=O)c1ccc(N=Nc2ccc(N(C)C)cc2)cc1	0	0	0	0	?
COC(=O)N1C(=O)[C@](c2ccccc2)(C2CCCC2)N1C(=O)OC	?	?	?	0	-95.6
CC1=C(C(=O)Nc2ccccc2)C(c2ccco2)C(C#N)=C(SCc2ccccc2)N1 (configuration not stated)	-	0	0	-	-
CCC1COC(c2cccn2Cc2ccccc2Cl)=N1 (configuration not stated)	0	0	8.9µM	0	0
C=C(C)COc1ccc(-c2ncncc2-c2ccccc2OC)c(O)c1	?	?	0	0	0
CN1CCN(c2nc(N3CCN(c4ccccc4)CC3)ncc2F)CC1	0	0	0	0	-71
COc1cc2c(cc1OC)C1C(=O)c3c(O)cc4c(c3OC1CO2)C=CC(C)(C)O4 (configuration not stated)	-	0.89µM	6.3µM	-	-
O=c1c2ccccc2sc2ccc(NCCCN3CCOCC3)cc12	?	-	-	?	0
CCOc1ccc(S(=O)(=O)N(CC(=O)N/N=C/c2ccc(-c3ccc([N+](=O)[O-])cc3)o2)c2ccccc2)cc1	0.82µM	0	0	21µM	0
N#Cc1c(N2CCN(c3ccc([N+](=O)[O-])cc3)CC2)[n+](=O)c2ccc(Cl)cc2n1[O-]	?	-	-	8.2µM	0
CN1CCCN(S(=O)(=O)c2ccccc2)c2nc3ccccc3nc21	?	-	-	0	0
CN(C)C1CN(Cc2cn(Cc3ccc(C(F)(F)F)cc3)nn2)S(=O)(=O)C1 (configuration not stated)	-	-	-	-	0
O=C(Cc1ccccc1)N/N=C/c1ccc[nH]1	0	0	13µM	0	0
Cc1cccc(C)c1NC(=O)CSc1nnc(-c2ccco2)c(-c2ccco2)n1	0	0	0	0	-77
Cc1ccc(-c2noc(CCC(=O)NCC3CCN(Cc4cccc(C)c4)CC3)n2)cc1	0	?	0	0	-67
Cc1cc(S(=O)(=O)N2CCN=C2c2ccccc2)ccc1F	0	?	0	0	0
CCCC(=O)N1CCC1(C)C(=O)Nc1scc(C)c1C#N (configuration not stated)	-	-	-	-	0
COc1cc(/C=N/NC(=S)NC2CC3C=CC2C3)cc(OC)c1OC (configuration not stated)	0	4.47µM	1.78µM	0	-
SMILES	MCF10A rereplic	VP16 counter	RORgamma inh	SW480 rereplic	IL-1B inflam inh
CN(CCCNC(=O)CSc1cc(=O)n(C)c2ccc(Cl)cc12)Cc1ccccc1	0	0	0	0	-54
C[C@@H](O)CNC(=O)c1[nH]cnc1C(=O)N[C@H](C)c1ccccc1	-	-	-	-	0
Cc1cc(Br)ccc1NC(=O)CN(C)C(=O)Cn1c(=O)cnc2ccccc21	0	0	0	0	0
CCN(Cc1nc(-c2ccccc2)no1)C(=O)c1ccc2c(c1)OCO2	0	0	0	0	0
Cc1ccc(C(=O)/C=C2\NCC(C)NC2=O)cc1 (configuration not stated)	0	10µM	8.91µM	0	0
COc1ccc(Cl)cc1NC(=O)C/C(C)=N/NC(=O)COc1ccc(C)cc1	0	0	11.2µM	0	0
Cc1cc(C)c(NC(=S)N2CCN(c3ccc([N+](=O)[O-])cn3)CC2)cc1C	0	0	?	0	0
COc1cc(OC)cc(C(=O)NC(=S)Nc2cc3oc4ccccc4c3cc2OC)c1	?	?	1.4µM	0	0
CC(C)C(=O)Nc1ccc(-c2nc3cccnc3o2)cc1	?	?	0	0	0
O=c1c(CCc2ccccc2)nc2cnc(Oc3ccccc3)nc2n1C1CC1	-	0	0	-	-
Cc1nc2ccc(Br)cn2c1C(=O)N/N=C\c1ccccc1[N+](=O)[O-]	0	0	?	0	0
Cc1ccc(NC(=O)C(NC2CCCc3ccccc32)c2ccccc2)cc1Cl (configuration not stated)	1.3µM	0	0[10 µM]	?	0
O=C1NC[C@@H](CCCCN2CCN(CC3CCCCC3)C(=O)C2=O)N(CC2CCCCC2)C1=O	-	-	-	-	0
CN(c1ccccc1C(=O)N1CCN(c2cccc(Cl)c2)CC1)S(C)(=O)=O	0	0	0	0	0
CCOc1ccccc1NC(=S)NC(=O)C1CCCCC1	0	6.3µM	5.6µM	0	0
CCn1nccc1C(=O)Nc1nc2ccccc2n1CCN1CCCCC1	?	?	16µM	0[9.22 µM]	?
Cc1c(C(=O)NN2CCOCC2)nn(-c2ccc(Cl)cc2Cl)c1-c1ccc(I)cc1	-	0	0	-	-
Cc1ccc(-c2cc(=O)c3cc(F)ccc3[nH]2)cc1	?	0	0	0	0
C=CCc1ccccc1OCC(O)CN1CCOCC1 (configuration not stated)	0	-	-	11.6µM	0
Fc1ccc(/C=N/Nc2nnnn2-c2ccccc2)cc1	0	?	11.2µM	0	0
Cc1[nH]nc(Nc2ccc(C(C)C)cc2)c1[N+](=O)[O-]	0	?	0	0	-51.4
CC(Nc1nc(Nc2ccc(F)cc2)nc(SCC(N)=O)n1)c1ccccc1 (configuration not stated)	?	0	0	?	-60
O=C(Nc1ncnc2sc3c(c12)CCCCC3)c1ccccc1	0	20µM	11.2µM	0	0
Fc1ccc(-c2csc(Nc3ccccn3)n2)c(F)c1	?	-	-	0	0
N#Cc1ccccc1OCC(=O)NCc1ccccc1CN1CCCC1	0	-	-	0	0
SMILES	MCF10A rereplic	VP16 counter	RORgamma inh	SW480 rereplic	IL-1B inflam inh
C=C(C)C(=O)Oc1ccc(N2C(=O)CCC2=O)cc1	0	0	0	0	0
C/C(N)=C(/C#N)C(=O)CSc1nc2ccccc2c(=O)n1Cc1ccc(C)cc1	?	4µM	2.5µM	?	0
COc1ccc(-c2noc(CN3CCCCC3c3nccn3C)n2)cc1 (configuration not stated)	0	?	3.55µM	0	0
C=CCn1c(-c2c(C)nc3cc(C)ccn23)n[nH]c1=S	0	?	?	0	0
COc1ccc(OC2C(O)COC2/C=C/C#Cc2ccccc2)cc1 (configuration not stated)	-	0[10 µM]	0[10 µM]	-	-
C=C(C)CNC(=S)N/N=C(\C)c1ccc(Cl)s1	?	2.8µM	0.89µM	?	0
CC1(c2ccc3ccccc3c2)NC(=O)N(CC(=O)Nc2ncccc2O)C1=O (configuration not stated)	0	-	-	0	0
COc1ccc(C(=O)N2CCC[C@@]3(CCN(CC(C)C)C3)C2)cc1	-	0	0	-	-
